Measurements: PubChem BioAssay (NCATS)
Results filed as inconclusive are left out. Where a call stands in place of a potency, no number is given. Active and inactive are the calls of the source. Unless noted, the call rests on the fitted dose curve; in most records, active means well fitted curve in the direction sought with a large enough effect; inconclusive means small, poorly fitted or top-dose-only effect, or another doubt; inactive means no such curve, though single readings can be large; an effect the other way counts as inactive or inconclusive.

Assays:
[1] = target: Nicotinamide N-methyltransferase (Homo sapiens) (UniProt P40261); test: Confirmatory Screen for Target Class Profiling of Small Molecule Inhibitors of Methyltransferases (AID 1745852); details: MTase-Glo luminescence, SAH detection, recombinant enzyme; measured here: NNMT max response; stronger effect = lower value
Sequence of Nicotinamide N-methyltransferase (Homo sapiens) (P40261 whole entry, looked up): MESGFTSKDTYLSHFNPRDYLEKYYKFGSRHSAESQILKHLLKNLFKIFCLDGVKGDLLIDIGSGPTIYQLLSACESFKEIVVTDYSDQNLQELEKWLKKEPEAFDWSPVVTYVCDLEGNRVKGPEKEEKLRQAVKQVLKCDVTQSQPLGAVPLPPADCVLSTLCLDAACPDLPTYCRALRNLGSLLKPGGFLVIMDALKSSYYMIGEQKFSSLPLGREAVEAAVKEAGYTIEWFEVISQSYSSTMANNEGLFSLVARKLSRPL

[2] = target: Phenylethanolamine N-methyltransferase (Homo sapiens) (UniProt P11086); test: as above; details: MTase-Glo luminescence, SAH detection, recombinant enzyme; measured here: PNMT max response; stronger effect = lower value
Sequence of Phenylethanolamine N-methyltransferase (Homo sapiens) (P11086 whole entry, looked up): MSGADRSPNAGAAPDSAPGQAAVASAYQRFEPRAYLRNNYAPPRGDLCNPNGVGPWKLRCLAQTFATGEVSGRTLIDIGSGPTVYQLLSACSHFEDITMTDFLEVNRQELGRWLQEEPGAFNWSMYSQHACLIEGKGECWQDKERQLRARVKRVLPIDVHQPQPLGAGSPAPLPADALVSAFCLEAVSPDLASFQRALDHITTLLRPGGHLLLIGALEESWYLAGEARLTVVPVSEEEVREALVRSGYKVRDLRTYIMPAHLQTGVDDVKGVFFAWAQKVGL

[3] = NCATS anti-infectives library activity on HEK293 viability as a counter-qHTS vs the C. elegans viability qHTS (AID 1745854); details: HEK293 viability counter-screen; series mostly up to 83.3 µM;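 further: HEK293 cells exposed to compounds for 24 hr before the viability read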
Procedure, shortened: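 HEK293 cells (1,500/well) exposed 24 hr at 37C to 1:5 titrations, up to 41.7 uM final; counter-screen to a C. elegans viability qHTS. Viability by CellTiter-Glo luminescence after 10 min at room temperature; digitonin as control.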

[4] = NCATS anti-infectives library activity on the primary C. elegans qHTS viability assay (AID 1745855; calls by dose curve); details: C. elegans worm area imaging, day 7; at 41.8 µM (top of the series) unless noted
Procedure, shortened: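 Viability read-out is GFP fluorescence of PE254-GFP-FLuc C. elegans, measured by laser cytometry (488 nm) at day 0, 3 and 7. Ten L1 worms per well were incubated 7 days at 21 °C with compounds and bacterial capsules in S medium.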

[5] = target: Metallo-beta-lactamase type 2 (Klebsiella pneumoniae) (UniProt C7C422); test: qHTS to identify inhibitors of the New Delhi Metallo-beta-lactamase (NDM): assay validation screen against the NCATS LOPAC Collection (AID 1794843); details: NDM-1 enzyme, nitrocefin hydrolysis, absorbance 485 nm; series mostly up to 38.4 µM;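 further: nitrocefin turnover by NDM-1 measured as 485 nm absorbance at plateau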
Sequence of Metallo-beta-lactamase type 2 (Klebsiella pneumoniae) (C7C422 whole entry, looked up): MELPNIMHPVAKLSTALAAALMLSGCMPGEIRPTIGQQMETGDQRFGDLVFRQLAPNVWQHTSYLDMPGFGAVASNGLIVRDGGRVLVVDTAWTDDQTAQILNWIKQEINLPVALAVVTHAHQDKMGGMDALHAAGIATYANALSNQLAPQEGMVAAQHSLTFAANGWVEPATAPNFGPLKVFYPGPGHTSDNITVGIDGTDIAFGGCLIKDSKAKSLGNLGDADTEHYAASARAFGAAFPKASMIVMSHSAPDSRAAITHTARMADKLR
Procedure, shortened: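 NDM-1 at 2 nM final in 50 mM HEPES pH 7.0 with 1 uM ZnSO4 and 0.01% Tween20 was preincubated with library compounds in DMSO. Nitrocefin (50 uM stock) was then added, and absorbance at 485 nm was read at the kinetic plateau.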

[6] = target: Glutathione peroxidase 1 (Homo sapiens) (UniProt P07203); test: Primary qHTS Assay for Inhibitors of Recombinant Selenoprotein Glutathione Peroxidase 1 (GPX1) (AID 1845191); details: recombinant GPX1, GR-coupled NADPH fluorescence, 15 min; series mostly up to 48.8 µM; further: nearly all actives have a fitted effect of over 65% in size
Sequence of Glutathione peroxidase 1 (Homo sapiens) (P07203 whole entry, looked up): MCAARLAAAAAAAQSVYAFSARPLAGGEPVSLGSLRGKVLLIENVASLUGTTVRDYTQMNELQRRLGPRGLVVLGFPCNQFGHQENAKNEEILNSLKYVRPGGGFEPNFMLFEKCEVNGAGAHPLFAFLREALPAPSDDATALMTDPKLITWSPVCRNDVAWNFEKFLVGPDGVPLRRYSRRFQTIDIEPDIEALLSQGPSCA
Procedure, shortened: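 10 nM GPX1 + cpd, 30 min RT; start w/ 1 mM GSH, 0.5 mM cumene hydroperoxide, 0.5 mM NADPH, 100 nM GR, 0.01% BSA; buffer 50 mM Tris-HCl pH 7.5, 2 mM EDTA, 150 mM NaCl; Fl 340/450, 0 & 15 min.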

[7] = target: Phospholipid hydroperoxide glutathione peroxidase GPX4 (Homo sapiens) (UniProt P36969); test: Primary qHTS Assay for Inhibitors of Recombinant Selenoprotein Glutathione Peroxidase 4 (GPX4) (AID 1845192); details: recombinant GPX4, GR-coupled NADPH fluorescence, 15 min; series mostly up to 50 µM; further: nearly all actives have a fitted effect of over 65% in size
Sequence of Phospholipid hydroperoxide glutathione peroxidase GPX4 (Homo sapiens) (P36969 whole entry, looked up): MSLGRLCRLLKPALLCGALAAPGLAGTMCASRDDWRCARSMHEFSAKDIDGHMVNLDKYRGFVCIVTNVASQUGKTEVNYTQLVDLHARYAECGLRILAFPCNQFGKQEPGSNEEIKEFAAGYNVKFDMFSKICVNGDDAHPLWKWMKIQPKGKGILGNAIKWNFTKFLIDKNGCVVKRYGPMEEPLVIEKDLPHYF
Procedure, shortened: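 NADPH consumption, followed by fluorescence at 340/450 nm between 0 and 15 min, reports GPX4 activity via coupled glutathione reductase (100 nM). Enzyme 200 nM was pre-exposed to compound 30 min; 0.5 mM cumene hydroperoxide and 1 mM GSH served as substrates.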

[8] = Viability counterscreen for antagonist of constitutive androstane receptor (CAR) against the NCATS DSHEA and TCM libraries (AID 1794837); details: CAR reporter cell line viability counterscreen, qHTS; series mostly up to 40 µM;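 further: compound exposure lasted 24 h before viability reading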
Procedure, shortened: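 Cell viability, CellTiter-Fluor, Ex/Em 405/540 nm, 1 h at 37C. HepG2-CYP2B6-hCAR, 2,500 cells/well; cpds + CITCO 48 uM final (antagonist mode), 24 h, 37C/5% CO2.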

[9] = Viability counterscreen for agonist of constitutive androstane receptor (CAR) against the NCATS DSHEA and TCM libraries (AID 1794838); details: HepG2 cell viability counterscreen, CAR agonist assay, co-treated with 0.75 µM CAR antagonist; series mostly up to 40 µM
Procedure, shortened: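 Viability by CellTiter-Fluor fluorescence, 405/540 nm, after 1 h at 37C. HepG2-CYP2B6-hCAR cells were exposed 24 h to test substances in presence of 0.75 uM PK11195 (final).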

[10] = target: Nuclear receptor subfamily 1 group I member 3 (Homo sapiens) (UniProt Q14994); test: Primary qHTS for agonist of constitutive androstane receptor (CAR) against the NCATS DSHEA and TCM libraries (AID 1794839); details: CAR agonist reporter cells, qHTS luminescence, CAR antagonist co-added at 0.75 µM; series mostly up to 40 µM;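 further: HepG2 cells expressing human CAR with a CYP2B6 reporter plus PK11195 antagonist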
Sequence of Nuclear receptor subfamily 1 group I member 3 (Homo sapiens) (Q14994 whole entry, looked up): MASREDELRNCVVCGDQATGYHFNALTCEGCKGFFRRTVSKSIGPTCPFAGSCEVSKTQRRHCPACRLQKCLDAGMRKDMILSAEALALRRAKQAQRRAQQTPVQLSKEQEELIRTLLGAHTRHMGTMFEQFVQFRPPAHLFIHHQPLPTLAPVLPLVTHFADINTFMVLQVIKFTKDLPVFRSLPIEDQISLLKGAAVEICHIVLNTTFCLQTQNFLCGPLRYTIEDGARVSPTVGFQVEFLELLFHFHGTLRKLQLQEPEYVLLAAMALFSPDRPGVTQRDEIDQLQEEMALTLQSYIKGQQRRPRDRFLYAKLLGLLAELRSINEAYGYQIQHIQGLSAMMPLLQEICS
Procedure, shortened: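 Luminescence from ONE-Glo luciferase was the agonist read-out in HepG2-CYP2B6-hCAR cells exposed 24 h to test substances. Wells also held the CAR antagonist PK11195 at 0.75 µM final. Viability was by CellTiter-Fluor fluorescence.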

[11] = HepG2 viability counterscreen (readout 2: ATP content) against the NCATS DSHEA and TCM libraries (AID 1794840); details: ATP content luminescence; series mostly up to 27.3 µM
Procedure, shortened: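 1,000 HepG2 cells/well, 4 h attach; compounds ~24 h, 37C/5% CO2. Readout 1: GF-AFC 25 uM final, 30 min, fluorescence 380/510 nm. Readout 2: CellTiter-Glo, 30 min RT, luminescence.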

[12] = target: Cytochrome P450 3A4 (Homo sapiens) (UniProt P08684); test: qHTS for inhibitors of CYP3A4 against the NCATS DSHEA and TCM libraries (AID 1919971); details: recombinant CYP3A4 enzyme activity, luminescence qHTS; series mostly up to 34.1 µM;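 further: inhibition lowers luminescence from luciferin made by CYP3A4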
Sequence of Cytochrome P450 3A4 (Homo sapiens) (P08684 whole entry, looked up): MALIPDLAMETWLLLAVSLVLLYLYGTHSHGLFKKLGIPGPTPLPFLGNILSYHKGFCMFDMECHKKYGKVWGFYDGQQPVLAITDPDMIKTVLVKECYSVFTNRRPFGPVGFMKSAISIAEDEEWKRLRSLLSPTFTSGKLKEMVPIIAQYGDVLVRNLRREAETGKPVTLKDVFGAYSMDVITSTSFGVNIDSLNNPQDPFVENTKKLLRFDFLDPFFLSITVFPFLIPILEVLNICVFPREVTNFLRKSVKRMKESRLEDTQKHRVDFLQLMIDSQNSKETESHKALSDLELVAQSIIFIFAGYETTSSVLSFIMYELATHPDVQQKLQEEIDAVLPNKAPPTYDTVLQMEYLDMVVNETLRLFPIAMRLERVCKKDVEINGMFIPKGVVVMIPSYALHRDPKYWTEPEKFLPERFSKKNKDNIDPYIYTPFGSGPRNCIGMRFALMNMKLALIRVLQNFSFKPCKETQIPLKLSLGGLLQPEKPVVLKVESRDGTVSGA
Procedure, shortened: (§1)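 Luminescent P450-Glo format: compounds preincubated 15 min with enzyme and luciferin substrate, reaction run 30-45 min after NADPH regeneration solution. Intraplate controls: ketoconazole for CYP3A4 and CYP2C19, sulfaphenazole for CYP2C9.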

[13] = target: Cytochrome P450 2D6 (Homo sapiens) (UniProt P10635); test: qHTS for inhibitors of CYP2D6 against the NCATS DSHEA and TCM libraries (AID 1919972); details: CYP2D6 enzymatic inhibition, luminescence qHTS; series mostly up to 34.1 µM
Sequence of Cytochrome P450 2D6 (Homo sapiens) (P10635 whole entry, looked up): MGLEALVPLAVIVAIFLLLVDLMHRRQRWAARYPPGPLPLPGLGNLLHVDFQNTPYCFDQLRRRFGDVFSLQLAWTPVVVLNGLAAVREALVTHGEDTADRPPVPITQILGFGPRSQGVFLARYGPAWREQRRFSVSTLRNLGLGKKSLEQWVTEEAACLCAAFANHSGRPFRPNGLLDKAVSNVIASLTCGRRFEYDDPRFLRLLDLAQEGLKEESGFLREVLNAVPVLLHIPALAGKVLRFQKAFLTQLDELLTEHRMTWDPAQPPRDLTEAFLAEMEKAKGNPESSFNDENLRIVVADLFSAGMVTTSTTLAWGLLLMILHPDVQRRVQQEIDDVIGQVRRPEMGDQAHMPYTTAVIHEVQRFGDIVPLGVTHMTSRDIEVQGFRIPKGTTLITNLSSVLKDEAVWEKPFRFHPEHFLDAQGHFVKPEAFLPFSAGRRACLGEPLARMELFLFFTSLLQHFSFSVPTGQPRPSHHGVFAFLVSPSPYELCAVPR
Procedure, shortened: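 Luminescent P450-Glo read-out of CYP2D6 turnover of a luciferin substrate after NADPH-driven reaction of 30-45 min at room temperature. Compounds were first preincubated 15 min with enzyme at titrated concentrations; quinidine was the intraplate control.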

[14] = target: Cytochrome P450 2C9 (Homo sapiens) (UniProt P11712); test: qHTS for inhibitors of CYP2C9 against the NCATS DSHEA and TCM libraries (AID 1919973); details: recombinant CYP2C9 enzyme activity, luminescence; series mostly up to 34.1 µM;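 further: luminogenic pro-luciferin CYP2C9 substrate turned into luciferin with NADPH regeneration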
Sequence of Cytochrome P450 2C9 (Homo sapiens) (P11712 whole entry, looked up): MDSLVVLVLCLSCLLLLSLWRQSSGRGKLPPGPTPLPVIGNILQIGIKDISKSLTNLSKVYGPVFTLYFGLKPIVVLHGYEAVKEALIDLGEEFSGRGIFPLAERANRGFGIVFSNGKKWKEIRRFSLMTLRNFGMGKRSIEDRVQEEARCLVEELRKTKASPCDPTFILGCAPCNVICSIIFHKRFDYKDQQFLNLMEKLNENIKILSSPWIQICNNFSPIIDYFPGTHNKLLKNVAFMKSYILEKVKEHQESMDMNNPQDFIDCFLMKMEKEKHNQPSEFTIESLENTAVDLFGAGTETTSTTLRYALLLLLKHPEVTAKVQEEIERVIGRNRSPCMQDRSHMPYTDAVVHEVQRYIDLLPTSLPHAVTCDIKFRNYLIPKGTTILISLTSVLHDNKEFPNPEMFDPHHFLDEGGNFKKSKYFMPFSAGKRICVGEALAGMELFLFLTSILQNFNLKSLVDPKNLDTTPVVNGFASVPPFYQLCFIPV
Procedure, shortened: as §1

[15] = KB-3-1 P-gp reporter qHTS against the NCATS DSHEA and TCM libraries (AID 1919975); details: KB-3-1 parental cells, CellTiter-Glo luminescence viability, 72 h; series mostly up to 26.1 µM
Procedure, shortened: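 CellTiter-Glo luminescence viability readout; KB-3-1 parental cells, 500/well, attached ~4 h, then compound for ~72 h, 37C, 5% CO2. Bortezomib intraplate control.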

[16] = qHTS Counterscreen for compound interference against the NCATS DSHEA and TCM libraries (AID 1919978); details: firefly luciferase detection reagent interference, luminescence;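 further: compounds preincubated with 1 µM D-luciferin or buffer before detection reagent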
Procedure, shortened: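 Luminescence counterscreen for detection-kit interference: compounds at 19.5 nM–39.8 uM final, 15 min RT with 1 uM D-luciferin or buffer only; detection reagent added, 30 min RT, then read.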

[17] = Dual reporter qHTS for agonist of Pregnane X Receptor (hPXR) against the NCATS DSHEA and TCM libraries: Fluorescence readout (AID 1920058); details: PXR dual reporter cells; series mostly up to 40 µM
Procedure, shortened: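 hPXR-Luc HepG2 cells, 2000/well in charcoal-stripped serum, attached 5 h, dosed for ~24 h at 37 °C. Fluorescence read is CellTiter-Fluor viability (Ex/Em 405/540 nm); rifampicin positive, tetraoctyl ammonium bromide (92 µM) cytotoxicity controls.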

With `Oc1cc(O)c2c(c1)O[C@H](c1ccc(O)c(O)c1)[C@@H](O)C2` the activity [1] was -7.72%, the activity [2] was 7.68% and the outcome [3] was “inactive”. The outcome [4] was “inactive”, the Potency [5] was “inactive” and the Potency [6] was “inactive”. The Potency [7] was “inactive”.

With `O=C(O)/C=C/c1ccc(O)c(O)c1` the activity [1] was -14.8%, the activity [2] was -0.851% and the outcome [8] was “inactive”. The outcome [9] was “inactive”, the outcome [10] was “inactive” and the outcome [11] was “inactive”. For the same compound, the Potency [5] was “inactive”, the Potency [6] was “inactive” and the Potency [7] was “inactive”. The outcome [12] was “inactive”, the outcome [13] was “inactive” and the outcome [14] was “inactive”. The outcome [15] was “inactive”, the max response [16] was -3.07% (inactive) and the outcome [17] was “inactive”.

For `C=CCN1CCc2cc(O)c(O)cc2C(c2ccccc2)C1` (centres undefined), the activity [1] was -4.37%, the activity [2] was -2.84% and the Potency [5] was “inactive”. For the same compound, the Potency [6] was “inactive” and the Potency [7] was “inactive”.

With `N=C(N)SCCc1cnc[nH]1` the activity [1] was -8.2%, the activity [2] was -8.19% and the Potency [5] was “inactive”. The Potency [6] was “inactive” and the Potency [7] was “inactive”.

In the case of `N#C/C(=C\c1ccc(O)c(O)c1)C(=O)NCCc1ccccc1`, the activity [1] is reported as -37.9%, the activity [2] is reported as 0.462% and the Potency [5] is reported as “inactive”. For the same compound, the Potency [6] was “inactive” and the Potency [7] was “inactive”.

In the case of `CN(C)C(=O)/N=N/C(=O)N(C)C`, the activity [1] is reported as -6.49%, the activity [2] is reported as -4.1% and the Potency [5] is reported as “inactive”. For the same compound, the Potency [6] was “inactive” and the Potency [7] was “inactive”.

In the case of `O=c1[nH]ccc2c(O)cccc12`, the activity [1] is reported as -0.246%, the activity [2] is reported as 1.15% and the Potency [5] is reported as “inactive”. For the same compound, the Potency [6] was “inactive” and the Potency [7] was “inactive”.

For `O=C1NC(=O)c2cc(Nc3ccccc3)c(Nc3ccccc3)cc21`, the Potency [5] was “inactive”, the Potency [6] was “inactive” and the Potency [7] was “inactive”.

For `CC1C(=O)N(C)C(=O)c2nc[nH]c21` (centres undefined), the Potency [5] was “inactive”, the Potency [6] was “inactive” and the Potency [7] was “inactive”.

With `COC1(C2=NCCN2)COc2ccccc2O1` (centres undefined) the Potency [5] was “inactive”, the Potency [6] was “inactive” and the Potency [7] was “inactive”.

In the case of `Cn1cc(C(F)(F)F)nc1-c1ccc(OCC(O)CNCCOc2ccc(O)c(C(N)=O)c2)cc1` (centres undefined), the Potency [5] is reported as “inactive”, the Potency [6] is reported as “inactive” and the Potency [7] is reported as “inactive”.

For `COC(=O)C1=C(C)NC(C)=C([N+](=O)[O-])C1c1ccccc1C(F)(F)F` (centres undefined), the Potency [5] was “inactive”, the Potency [6] was “inactive” and the Potency [7] was “inactive”.

In the case of `c1ccc(CN2CCC3(CCCc4ccccc43)CC2)cc1`, the Potency [5] is reported as “inactive”, the Potency [6] is reported as “inactive” and the Potency [7] is reported as “inactive”.

For `Cc1cccc(C(=O)NCN2CCN(c3ccccc3C#N)CC2)c1`, the Potency [5] was “inactive”, the Potency [6] was “inactive” and the Potency [7] was “inactive”.

For `CC(=O)C(C)=O`, the Potency [5] was “inactive”, the Potency [6] was “inactive” and the Potency [7] was “inactive”.

For `Cc1ccc([N+](=O)[O-])cc1S(=O)(=O)N(C)C`, the Potency [5] was “inactive”, the Potency [6] was “inactive” and the Potency [7] was “inactive”.
